# In PubChem BioAssay (Tox21):
# Values joined by “and” are separate entries in the source; they are usually repeats but may differ in a detail not shown here. Identical values can stand only once. A structure can be active in one record and inactive in another. Active and inactive are the calls of the source. Where a call stands in place of a potency, no number is given. Unless noted, calls follow the shape of the dose curve; as a rule, active = well fitted curve in the direction sought with a large enough effect in the repeat runs; inconclusive = weak or mixed curves; inactive = no such curve, though single readings can be large; an effect the other way counts as inactive or inconclusive.
# Experiments:
# [1] = qHTS assay to identify small molecule antagonists of the glucocorticoid receptor (GR) signaling pathway - cell viability counter screen (AID 720693); also: nearly all actives have a fitted effect of over 55% in size
# [2] = qHTS assay for identifying genotoxic compounds that show differential cytotoxicity against isogenic chicken DT40 cell lines with known DNA damage response pathways - Rev3 mutant cell line (AID 743014); also: nearly all actives have a fitted effect of over 55% in size; also: potency is read from the fitted curve at half-maximal effect
# [3] = qHTS assay for identifying genotoxic compounds that show differential cytotoxicity against isogenic chicken DT40 cell lines with known DNA damage response pathways - Rad54/Ku70 mutant cell line (AID 743015); also: nearly all actives have a fitted effect of over 60% in size; also: potency is read from the fitted curve at half-maximal effect
# [4] = qHTS assay to identify small molecule antagonists of the androgen receptor (AR) signaling pathway - cell viability counter screen (AID 743033; also: nearly all actives have a fitted effect of over 45% in size)
# [5] = qHTS assay to identify small molecule antagonists of the androgen receptor (AR) signaling pathway using the MDA cell line - cell viability counter screen (AID 743041; also: nearly all actives have a fitted effect of over 45% in size; also: potency is read from the fitted curve at half-maximal effect)
# Outline: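 Viability counter screen run alongside the AR antagonist reporter: cells seeded 5 h before compound, R1881 added, 16 h incubation at 37C without CO2, fluorescent CellTiter-Fluor signal quantified.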
# [6] = qHTS assay to identify small molecule antagonists of the thyroid receptor (TR) signaling pathway - cell viability counter screen (AID 743064); also: nearly all actives have a fitted effect of over 50% in size; also: potency is read from the fitted curve at half-maximal effect
# Outline: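 In rat pituitary GH3.TRE-Luc reporter cells co-exposed to compound and 1 nM T3 for 23.5 h, cytotoxicity was assessed with CellTiter-Fluor in the same wells, read by fluorescence.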
# [7] = qHTS assay to identify small molecule antagonists of the thyroid receptor (TR) signaling pathway (AID 743065); also: series mostly up to about 70 µM; nearly all actives have a fitted effect of over 55% in size
# Outline: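 GH3.TRE-Luc rat pituitary cells carrying two TR response elements driving luciferase were plated for 4 h, given compound plus 1 nM T3 (final), and incubated 23.5 h at 37 C. ONE-Glo luminescence measured reporter inhibition; CellTiter-Fluor fluorescence tracked cytotoxicity.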
# [8] = system: thyroid hormone receptor (rat, GH3 cells); experiment: qHTS assay to identify small molecule agonists of the thyroid receptor (TR) signaling pathway (AID 743066; calls by dose curve)
# [9] = qHTS assay to identify small molecule antagonists of the estrogen receptor alpha (ER-alpha) signaling pathway - cell viability counter screen (AID 743074; calls by dose curve;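 also: HEK293 cells carrying ER-alpha-UAS-bla reporter stimulated with 17beta-estradiol; nearly all actives have a fitted effect of over 45% in size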)
# [10] = qHTS assay to identify small molecule antagonists of the estrogen receptor alpha (ER-alpha) signaling pathway using the BG1 cell line - cell viability counter screen (AID 743081);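 also: compound given together with 17beta-estradiol as the ER stimulus; series mostly up to about 70 µM; nearly all actives have a fitted effect of over 45% in size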
# Aromatase (Homo sapiens) = Aromatase (Homo sapiens) (UniProt P11511); experiment: qHTS assay to identify aromatase inhibitors (AID 743083); also: nearly all actives have a fitted effect of over 55% in size; also: potency is read from the fitted curve at half-maximal effect
# [11] = target: Estrogen receptor (Homo sapiens) (UniProt P03372); experiment: qHTS assay to identify small molecule agonists of the estrogen receptor alpha (ER-alpha) signaling pathway (AID 743075; calls by dose curve;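 also: HEK293 GripTite cells with ER-alpha and UAS-driven beta-lactamase reporter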)
# [12] = target: Estrogen receptor (Homo sapiens) (UniProt P03372); experiment: qHTS assay to identify small molecule agonists of the estrogen receptor alpha (ER-alpha) signaling pathway using the BG1 cell line (AID 743079); also: nearly all actives have a fitted effect of over 20% in size
# [13] = qHTS assay to identify small molecule antagonists of the estrogen receptor alpha (ER-alpha) signaling pathway using the BG1 cell line (AID 743080; calls by dose curve;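 also: BG1 cells stimulated with 17beta-estradiol alongside compound; series mostly up to about 70 µM; nearly all actives have a fitted effect of over 25% in size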)
# Outline: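 After 5 days in phenol-red-free 10% charcoal-stripped FBS medium, BG1-Luc-4E2 cells were seeded, left 24 h at 37 C, co-treated with compounds and 17beta-estradiol for 21.5 h, then assayed for viability and luciferase.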
# [14] = target: Estrogen receptor (Homo sapiens) (UniProt P03372); experiment: qHTS assay to identify small molecule antagonists of the estrogen receptor alpha (ER-alpha) signaling pathway (AID 743069; active = well fitted curve in the direction sought with a large enough effect in the signal ratio in the repeat runs, not every such curve was filed as active; inconclusive = weak or mixed curves, or effect the other way; inactive = no such curve, though single readings can be large or run the other way; the % refers to the signal ratio; also: potency is read from the fitted curve at half-maximal effect)
# Outline: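 Estradiol-stimulated ER-alpha-UAS-bla HEK293 cells, 18 hr compound exposure at 37C. LiveBLAzer B/G substrate, 2 hr RT, fluorescence read.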
# [15] = qHTS assay for identifying genotoxic compounds that show differential cytotoxicity against isogenic chicken DT40 cell lines with known DNA damage response pathways - wild type cell line (AID 743012); also: nearly all actives have a fitted effect of over 60% in size
# Outline: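 Using parental DT40 (300 cells/well), compounds delivered in DMSO incubate 40 h at 37 C/5% CO2. CellTiter-Glo reagent then stands 30 min at room temperature, and luminescence gives cell viability.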
# Estrogen receptor (Homo sapiens), sequence (P03372 whole entry, looked up): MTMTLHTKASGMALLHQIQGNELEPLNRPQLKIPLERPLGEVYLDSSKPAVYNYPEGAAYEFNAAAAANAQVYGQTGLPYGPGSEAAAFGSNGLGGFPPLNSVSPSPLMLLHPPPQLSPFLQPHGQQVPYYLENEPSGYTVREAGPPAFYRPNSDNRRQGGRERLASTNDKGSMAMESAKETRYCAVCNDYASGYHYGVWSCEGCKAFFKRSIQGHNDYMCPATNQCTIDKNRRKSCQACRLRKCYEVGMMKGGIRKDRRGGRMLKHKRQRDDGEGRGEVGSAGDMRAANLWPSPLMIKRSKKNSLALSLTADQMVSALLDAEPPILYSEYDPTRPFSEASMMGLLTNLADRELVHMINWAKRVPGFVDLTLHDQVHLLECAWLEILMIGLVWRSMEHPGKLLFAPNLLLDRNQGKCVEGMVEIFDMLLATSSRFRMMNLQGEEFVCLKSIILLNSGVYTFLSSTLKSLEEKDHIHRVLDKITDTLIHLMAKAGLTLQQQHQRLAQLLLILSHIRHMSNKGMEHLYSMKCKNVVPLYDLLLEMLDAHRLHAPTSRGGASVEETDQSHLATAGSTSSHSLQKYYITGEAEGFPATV
# Aromatase (Homo sapiens), sequence (P11511 whole entry, looked up): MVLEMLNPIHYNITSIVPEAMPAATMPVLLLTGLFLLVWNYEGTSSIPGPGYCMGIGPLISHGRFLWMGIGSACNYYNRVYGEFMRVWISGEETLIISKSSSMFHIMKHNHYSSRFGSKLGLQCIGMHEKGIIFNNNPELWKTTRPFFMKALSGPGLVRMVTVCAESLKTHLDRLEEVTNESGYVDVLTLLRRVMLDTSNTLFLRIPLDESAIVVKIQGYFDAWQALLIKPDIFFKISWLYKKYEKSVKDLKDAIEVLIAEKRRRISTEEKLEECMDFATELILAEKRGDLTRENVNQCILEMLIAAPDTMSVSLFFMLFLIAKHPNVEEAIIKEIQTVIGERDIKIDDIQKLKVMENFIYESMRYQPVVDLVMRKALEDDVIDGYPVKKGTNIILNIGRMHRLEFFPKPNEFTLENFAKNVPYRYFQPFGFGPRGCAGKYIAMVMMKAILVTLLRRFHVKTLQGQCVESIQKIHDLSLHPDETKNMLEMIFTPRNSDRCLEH
Compound,outcome [1],Potency [2],Potency [3],outcome [4],Potency [5],Potency [6],Potency [7],outcome [8],Potency [9],Potency [10],Potency (Aromatase (Homo sapiens)),outcome [11],Potency [12],outcome [13],Potency [14],Potency [15]
Cc1ccc([N+](=O)[O-])cc1Cl,inactive,inactive,inactive,inactive,inactive,inactive,inactive,inactive,inactive,inactive,inactive,–,–,–,–,–
CCCCNc1cc(C(=O)O)cc(S(N)(=O)=O)c1Oc1ccccc1,inactive,inactive,inactive,inactive,inactive,inactive,inactive,inactive,inactive,inactive,inactive,–,–,–,–,–
CC(C)(C)C1CCCCC1=O (configuration not stated),inactive,inactive,inactive,inactive,inactive,inactive,inactive,inactive,inactive,inactive,inactive,inactive,inactive,inactive,–,–
COc1ccccc1N1CCN(CCCNc2cc(=O)n(C)c(=O)n2C)CC1,inactive,inactive,inactive,inactive,inactive,inactive,–,–,inactive,inactive,inactive,inactive,inactive,inactive,inactive,–
CC[C@H]1CC[C@H](NCc2cc3c(cc2OC)[C@H]2C[C@H]2C(=O)N3C)[C@H](c2ccccc2)N1,inactive,4.86 µM (active),4.86 µM (active),inactive,68.6 µM (active),24.3 µM (active),–,–,inactive,–,68.6 µM (active),inactive,–,–,–,–
O=C(O[C@@H](C(=O)O)[C@@H](OC(=O)c1ccccc1)C(=O)O)c1ccccc1,inactive,inactive,inactive,inactive,inactive,inactive,–,–,inactive,inactive,inactive,inactive,inactive,inactive,inactive,–
CCCCCCCCCC#N,inactive,inactive,inactive,inactive,inactive,inactive,inactive,inactive,inactive,inactive,inactive,inactive,inactive,inactive,inactive,–
CN(CC1(C)CCCO1)S(=O)(=O)c1ccc(Cl)c(S(N)(=O)=O)c1 (configuration not stated),inactive,inactive,inactive,inactive,inactive,inactive,inactive,inactive,inactive,–,inactive,–,–,–,–,–
CC(C)Nc1nc(N)nc(Cl)n1,inactive,inactive,inactive,inactive,inactive,–,inactive,inactive,inactive,inactive,inactive,–,–,–,–,–
NC(=O)Cc1cccc(C(=O)c2ccccc2)c1N,inactive,inactive,inactive,inactive,inactive,inactive,inactive,inactive,inactive,inactive,inactive,–,–,–,–,–
C=CC(C)(O)CC/C=C(\C)CCC=C(C)C (configuration not stated),inactive,inactive and 4.33 µM (active),inactive,inactive,inactive,inactive,inactive,inactive,inactive,inactive,inactive,–,–,–,–,–
C1CSCCS1,inactive,inactive,inactive,inactive,inactive,–,–,inactive,inactive,inactive,inactive,–,–,–,–,–
Clc1cccc(-c2cc(Cl)cc(Cl)c2)c1,inactive,inactive,inactive,inactive,inactive,inactive,inactive,inactive,inactive,inactive,inactive,–,inactive,inactive,inactive,–
CCN(CC)CCNC(=O)COc1ccc(Cl)cc1,inactive,inactive,inactive,inactive,inactive,–,inactive,inactive,inactive,inactive,inactive,inactive,inactive,inactive,inactive,–
CCOC(=O)CS,inactive,–,–,–,inactive,inactive,–,inactive,inactive,inactive,inactive,–,–,–,–,–
CCCCCCCOC(=O)CCC,inactive,–,inactive,inactive,inactive,inactive,inactive,inactive,inactive,inactive,inactive,inactive,inactive,inactive,–,–
COc1cc(N)c(Cl)cc1C(=O)NC1CCN(Cc2ccccc2)CC1,inactive,–,–,–,inactive,inactive,–,–,inactive,inactive,–,inactive,inactive,inactive,inactive,–
CC(C)NCC(O)COc1ccc(CCOCC2CC2)cc1 (configuration not stated),inactive,–,29.8 µM (active),inactive,inactive,inactive,–,inactive,inactive,inactive,inactive,–,–,–,–,–
C[C@]12CCC(=O)C=C1CC[C@@H]1[C@@H]2CC[C@@]2(C)[C@H]1CC[C@]2(O)C(=O)CO,inactive,–,–,inactive,inactive,inactive,–,inactive,inactive,inactive,inactive,inactive,–,inactive,–,–
COc1ccccc1OCC(O)COC(N)=O (configuration not stated),–,inactive,inactive,inactive,inactive,inactive,inactive,inactive,inactive,–,inactive,inactive,inactive,inactive,–,inactive
Cc1c[nH]c(=S)[nH]c1=O,inactive,inactive,inactive,–,–,inactive,inactive,inactive,inactive,inactive,–,inactive,inactive,inactive,–,–
CC(C)C1=CC2=CC[C@@H]3[C@](C)(CCC[C@@]3(C)C(=O)O)[C@H]2CC1,–,inactive,inactive,inactive,inactive,inactive,inactive,inactive,inactive,inactive,inactive,inactive,inactive,inactive,inactive and 54.9 µM [inconclusive] (active),inactive
